Only a selection was taken, and the strongest signals are over-represented in it overall.
Columns and labels:
Test in all cases: glycan array binding signal (z-score within array); higher = stronger binding
Conditions in all cases: glycan notation: IUPAC condensed, linker removed
[1] = target: Fuc(a1-2)Gal(b1-3)GalNAc(b1-3)Gal(a1-4)Gal(b1-4)Glc
Method in brief: (§1)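 Columns mapping to the same glycan were averaged after glycan names were converted to IUPAC-condensed notation. The data come from 3228 arrays in the Consortium for Functional Glycomics database, limited to those with an available protein sequence. Binding is reported as a within-array Z-score averaged across arrays of one protein sequence and across linkers.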

[2] = target: Fuc(a1-2)Gal(b1-4)GlcNAc(b1-2)Man(a1-3)[Fuc(a1-2)Gal(b1-4)GlcNAc(b1-2)Man(a1-6)]Man(b1-4)GlcNAc(b1-4)GlcNAc
Method in brief: as §1

[3] = target: Fuc(a1-2)Gal(b1-4)GlcNAc(b1-3)Gal(b1-4)GlcNAc(b1-2)Man(a1-3)[Fuc(a1-2)Gal(b1-4)GlcNAc(b1-3)Gal(b1-4)GlcNAc(b1-2)Man(a1-6)]Man(b1-4)GlcNAc(b1-4)GlcNAc
Method in brief: as §1

[4] = target: Fuc(a1-2)Gal6S(b1-3)GlcNAc6S
Method in brief: as §1

[5] = target: Fuc(a1-2)[Gal(a1-3)]Gal
Method in brief: as §1

[6] = target: Fuc(a1-2)[Gal(a1-3)]Gal(b1-4)GlcNAc(b1-6)GalNAc
Method in brief: as §1

[7] = target: Fuc(a1-2)[GalNAc(a1-3)]Gal(b1-4)GlcNAc(b1-2)Man
Method in brief: as §1

[8] = target: Fuc(a1-2)[GalNAc(a1-3)]Gal(b1-4)GlcNAc(b1-3)Gal(b1-4)GlcNAc(b1-3)Gal(b1-4)GlcNAc
Method in brief: as §1

[9] = target: Fuc(a1-3)[Gal(b1-4)]GlcNAc(b1-2)Man(a1-3)[Fuc(a1-3)[Gal(b1-4)]GlcNAc(b1-2)Man(a1-6)]Man(b1-4)GlcNAc(b1-4)[Fuc(a1-6)]GlcNAc
Method in brief: as §1

[10] = target: Gal(a1-3)Gal
Method in brief: as §1

[11] = target: Gal(a1-3)Gal(b1-4)GlcNAc(b1-3)GalNAc
Method in brief: as §1

[12] = target: Gal(a1-4)Gal(b1-4)GlcNAc(b1-2)Man(a1-3)[Gal(a1-4)Gal(b1-4)GlcNAc(b1-2)Man(a1-6)]Man(b1-4)GlcNAc(b1-4)GlcNAc
Method in brief: as §1

[13] = target: Gal(b1-2)Gal
Method in brief: as §1

[14] = target: Gal(b1-3)GalNAc(b1-3)Gal
Method in brief: as §1

[15] = target: Gal(b1-3)GalNAc(b1-4)[Neu5Ac(a2-3)]Gal(b1-4)Glc
Method in brief: as §1

[16] = target: Gal(b1-4)GlcNAc(b1-2)Man
Method in brief: as §1

[17] = target: Gal(b1-4)GlcNAc(b1-2)[Gal(b1-4)GlcNAc(b1-4)]Man(a1-3)[Gal(b1-4)GlcNAc(b1-2)Man(a1-6)]Man(b1-4)GlcNAc(b1-4)GlcNAc
Method in brief: as §1

[18] = target: Gal(b1-4)GlcNAc(b1-3)Gal(b1-4)GlcNAc
Method in brief: as §1

[19] = target: Gal(b1-4)GlcNAc(b1-3)Gal(b1-4)GlcNAc(b1-3)Gal(b1-4)GlcNAc(b1-3)Gal(b1-4)GlcNAc(b1-3)Gal(b1-4)GlcNAc(b1-2)Man(a1-3)[Gal(b1-4)GlcNAc(b1-3)Gal(b1-4)GlcNAc(b1-3)Gal(b1-4)GlcNAc(b1-3)Gal(b1-4)GlcNAc(b1-3)Gal(b1-4)GlcNAc(b1-2)Man(a1-6)]Man(b1-4)GlcNAc(b1-4)GlcNAc
Method in brief: as §1

[20] = target: Gal(b1-4)GlcNAc(b1-3)Gal(b1-4)GlcNAc(b1-3)Gal(b1-4)GlcNAc(b1-3)Gal(b1-4)GlcNAc(b1-3)Gal(b1-4)GlcNAc(b1-2)Man(a1-3)[Gal(b1-4)GlcNAc(b1-3)Gal(b1-4)GlcNAc(b1-3)Gal(b1-4)GlcNAc(b1-3)Gal(b1-4)GlcNAc(b1-3)Gal(b1-4)GlcNAc(b1-2)Man(a1-6)]Man(b1-4)GlcNAc(b1-4)[Fuc(a1-6)]GlcNAc
Method in brief: as §1

[21] = target: Gal3S(b1-3)GalNAc
Method in brief: as §1

[22] = target: Gal6S(b1-4)GlcNAc6S
Method in brief: as §1

[23] = target: GalNAc(b1-3)Gal(a1-4)Gal(b1-4)GlcNAc
Method in brief: as §1

[24] = target: GalNAc(b1-3)GlcNAc
Method in brief: as §1

[25] = target: GalNAc(b1-4)Gal(b1-4)Glc
Method in brief: as §1

[26] = target: GalNAc(b1-4)GlcNAc(b1-3)GalNAc(b1-4)GlcNAc
Method in brief: as §1

[27] = target: GalNAc3S(b1-4)GlcNAc
Method in brief: as §1

[28] = target: GlcNAc(b1-2)Man(a1-3)[GlcNAc(b1-2)Man(a1-6)]Man(b1-4)GlcNAc(b1-4)[Fuc(a1-6)]GlcNAc
Method in brief: as §1

[29] = target: GlcNAc(b1-2)Man(a1-3)[GlcNAc(b1-4)][GlcNAc(b1-2)Man(a1-6)]Man(b1-4)GlcNAc(b1-4)GlcNAc
Method in brief: as §1

[30] = target: GlcNAc(b1-2)[GlcNAc(b1-6)]Man(a1-6)[GlcNAc(b1-4)][GlcNAc(b1-2)Man(a1-3)]Man(b1-4)GlcNAc(b1-4)GlcNAc
Method in brief: as §1

B1: pTFF2 (Sus scrofa), P01359 (protein)
chain: KPAACRCSRQDPKNRVNCGFPGITSDQCFTSGCCFDSQVPGVPWCFKPLPAQESEECVMEVSARKNCGYPGISPEDCAARNCCFSDTIPEVPWCFFPMSVEACHY
- glycan array binding signal (z-score) [1]: -0.047
- glycan array binding signal (z-score) [2]: 0.121
- glycan array binding signal (z-score) [3]: 0.716
- glycan array binding signal (z-score) [4]: -0.991
- glycan array binding signal (z-score) [5]: -0.204
- glycan array binding signal (z-score) [6]: -0.303
- glycan array binding signal (z-score) [7]: 0.535
- glycan array binding signal (z-score) [8]: -0.048
- glycan array binding signal (z-score) [9]: -0.109
- glycan array binding signal (z-score) [10]: -0.276
- glycan array binding signal (z-score) [11]: 0.196
- glycan array binding signal (z-score) [12]: 2.45
- glycan array binding signal (z-score) [13]: -1.31
- glycan array binding signal (z-score) [14]: 2.98
- glycan array binding signal (z-score) [15]: 2.82
- glycan array binding signal (z-score) [16]: -2.22
- glycan array binding signal (z-score) [17]: -0.702
- glycan array binding signal (z-score) [18]: -0.47
- glycan array binding signal (z-score) [19]: 2.48
- glycan array binding signal (z-score) [20]: 2.62
- glycan array binding signal (z-score) [21]: 0.185
- glycan array binding signal (z-score) [22]: 0.285
- glycan array binding signal (z-score) [23]: -0.4
- glycan array binding signal (z-score) [24]: 0.736
- glycan array binding signal (z-score) [25]: 4.38
- glycan array binding signal (z-score) [26]: -0.11
- glycan array binding signal (z-score) [27]: 2.64
- glycan array binding signal (z-score) [28]: -1.4
- glycan array binding signal (z-score) [29]: 0.002
- glycan array binding signal (z-score) [30]: 0.104

— the supplement of paper PMC8728848
